PubChem BioAssay AID652016 (National Center for Advancing Translational Sciences (NCATS), 2013)
Inconclusive results are not listed. Activity calls are given as the source filed them. Calls come from the whole dose curve; as a rule, active = well fitted inhibition curve with a large enough effect; inconclusive = small, poorly fitted or top-dose-only effect; inactive = flat fitted curve, though single readings scatter.

These molecules were tested against Luciferin 4-monooxygenase (Photinus pyralis) (UniProt P08659) (assay: qHTS Assay for Inhibitors of Firefly Luciferase from the GSK Published Protein Kinase Inhibitor Set). Settings: purified firefly luciferase, luminescence inhibition; series mostly up to 57.5 µM; activity change, negative = inhibition: at the top concentration.
Source text: FLuc (firefly luciferase) is the prototypical bioluminescent reporter gene from Photinus pyralis.[1] The enzyme catalyzes the oxidation luciferin via luciferin-AMP to produce light. FLuc is used in cell-based reporter gene-based assays for screening small molecule chemical libraries. However, small molecule luciferase inhibitors present in most large chemical libraries are often enriched in the output of high throughput screens using this reporter sometimes complicating interpretation and candidate selection.
RLuc is a bioluminescent reporter gene luciferase from Renilla reniformis, also known as the sea pansy. RLuc uses the luciferin substrate coelenterazine. RLuc is often used in combination with the nonhomologous luciferase FLuc (firefly luciferease) as a trasfection or pathway normalization control. Recently, non-homologous reporters have been described for high throughput screening 'coincidence' reporter gene strategies.
1. Fan F, Wood KV (2007) Bioluminescent assays for high-throughput screening. Assay Drug Dev Technol 5: 127-136.
2. Thorne N, Inglese J, Auld DS (2010) Illuminating insights into firefly luciferase and other bioluminescent reporters used in chemical biology. Chem Biol 17: 646-657.
3. […] Chem Biol 19: 1060-1072.
4. Michelini E, Cevenini L, Mezzanotte L, Coppa A, Roda A (2010) Cell-based assays: fuelling drug discovery. Anal Bioanal Chem 398: 227-238.
5. Cheng KC, Inglese J (2012) A coincidence reporter-gene system for high-throughput screening. Nat Methods 9: 937.
Biochemical firefly luciferase enzyme assay
NCGC Assay Protocol Summary:
Reagents: 50mM Tris acetate, pH 7.5; 10mM Mg acetate; 10uM D-luciferin (Sigma #L9504); 10uM ATP; 0.01% Tween-20; 0.05% BSA; 10nM P. pyralis luciferase (Sigma #L9506)
Control compounds used were two known firefly luciferase inhibitors (compounds (2) and (5) in Auld et al., 2010), and DMSO.
Three microliters containing firefly luciferase substrates in buffer (final concentrations: 50mM Tris acetate, pH 7.5, 10mM Mg acetate, 0.01% Tween-20, 0.05% BSA, 10uM D-luciferin, and 10uM ATP) are dispensed into each well of a Greiner white, solid-bottom 1536-well format plate using a flying reagent dispenser (FRD). These assay plates were then treated with 23nL of compound or DMSO using a Kalypsys pin tool, which allows for delivery of a 7-point interplate titration of each compound to the assay plates (quantitative HTS), with final compound concentrations ranging from approximately 60uM to 300pM. One microliter of firefly luciferase in 50mM Tris-acetate buffer was then delivered by FRD to each well for a final enzyme concentration of 10nM. Luciferase activity was then measured using an Envision plate reader (PerkinElmer), with an average incubation time of 5 min.
% is set by controls: 0 for no effect and ±100 for the full control effect; potency is the fitted concentration of half-maximal effect.

Sequence of Luciferin 4-monooxygenase (Photinus pyralis) (P08659 whole entry, looked up): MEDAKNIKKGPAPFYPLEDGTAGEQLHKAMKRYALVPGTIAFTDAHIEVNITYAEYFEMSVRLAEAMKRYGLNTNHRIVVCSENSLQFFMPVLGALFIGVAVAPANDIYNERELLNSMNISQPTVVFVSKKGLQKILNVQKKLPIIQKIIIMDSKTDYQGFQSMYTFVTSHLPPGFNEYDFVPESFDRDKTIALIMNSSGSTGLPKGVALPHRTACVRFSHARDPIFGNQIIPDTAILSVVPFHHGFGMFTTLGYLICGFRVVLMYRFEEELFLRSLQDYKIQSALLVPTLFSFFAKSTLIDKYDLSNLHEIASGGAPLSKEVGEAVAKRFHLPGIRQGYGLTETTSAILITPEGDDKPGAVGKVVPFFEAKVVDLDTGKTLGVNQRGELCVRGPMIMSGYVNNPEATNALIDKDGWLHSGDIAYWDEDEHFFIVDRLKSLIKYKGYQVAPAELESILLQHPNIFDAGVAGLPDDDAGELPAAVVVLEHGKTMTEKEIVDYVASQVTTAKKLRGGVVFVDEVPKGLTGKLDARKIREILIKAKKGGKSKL

Compound	activity change, negative = inhibition	Potency
CC(Oc1cc(-n2cnc3ccc(OCC(O)CO)cc32)sc1C(N)=O)c1ccccc1Cl (stereo not given)	6.05% (inactive)	–
Fc1cccc(COc2ccc(Nc3ncnc4sc(-c5ccco5)cc34)cc2Cl)c1	10.4% (inactive)	–
CCn1c(-c2nonc2N)nc2c(N3CCCC3)nccc21	11.3% (inactive)	–
N#Cc1c(NC(=O)c2ccccc2F)sc2c1CCCC2	–	819 nM (active)
CS(=O)(=O)CCNCc1ccc(-c2ccc3ncnc(Nc4ccc(OCc5cccc(C(F)(F)F)c5)cc4)c3c2)o1	0.519% (inactive)	–
CCn1c(-c2nonc2N)nc2c(C#CC(C)(C)O)nc(OC(CN)c3ccccc3)cc21 (stereo not given)	24.3% (inactive)	–
N#Cc1cccc(Nc2ncc(-c3ccccc3)o2)c1	–	1030 nM (active)
COc1cc(C)c(NC(=O)CN(C)C)cc1Nc1nc(Nc2cccc(F)c2C(N)=O)c2cc[nH]c2n1	2.64% (inactive)	–
c1cc(-c2cnn3nc(N4CCOCC4)ccc23)nc(NC2CC2)n1	–	4610 nM (active)
CCS(=O)(=O)c1ccc(OC)c(Nc2nccc(N(C)c3ccc4c(C)[nH]nc4c3)n2)c1	0.285% (inactive)	–
CCCN1CCCC(c2ccc(Nc3nc(Nc4cc(F)ccc4C(N)=O)c4cc[nH]c4n3)c(OC)c2)C1 (stereo not given)	27.6% (inactive)	–
Clc1ccc(-c2nn3ncccc3c2-c2ccnc(Nc3ccccc3)n2)cc1	8.58% (inactive)	–
CN(C)CCOc1ccc(-c2nc(-c3ccc4c(c3)CCC4=NO)c(-c3ccncc3)[nH]2)cc1	–	14600 nM (active)
NS(=O)(=O)c1ccc(-c2ccc3c(NC(=O)C4CC4)n[nH]c3c2)cc1	-13.7% (inactive)	–
Fc1ccc(-c2cc(-c3cn[nH]c3-c3ccccn3)ccn2)cc1	-9.65% (inactive)	–
Cc1cccc(Nc2ncc(-c3ccccc3)o2)c1	–	580 nM (active)
COc1cc2c(cc1Nc1nc(N3CCc4ccccc43)c3cc[nH]c3n1)N(C(=O)CN(C)C)CC2	3.81% (inactive)	–
CC1=C(C(=O)Nc2cc(Cl)c3[nH]ncc3c2)C(c2ccc(C(F)(F)F)cc2)CC(=O)N1 (stereo not given)	7.74% (inactive)	–
COc1ccc(-c2nn3ncccc3c2-c2ccnc(Nc3ccc(Cl)c(C(F)(F)F)c3)n2)cc1	9.12% (inactive)	–
Nc1nonc1-c1nc2cnccc2n1C1CCCCC1	21.4% (inactive)	–

Compound	activity change, negative = inhibition	Potency
CCS(=O)(=O)c1ccc(OC)c(Nc2ncc(-c3cccc(F)c3)o2)c1	7.1% (inactive)	–
O=C(Nc1n[nH]c2nnc(-c3cccnc3)cc12)C1CC1	6.05% (inactive)	–
COc1ccc2ncn(-c3cc(OC(C)c4ccccc4Cl)c(C(N)=O)s3)c2c1 (stereo not given)	2.04% (inactive)	–
CC(C)=Cc1cccc2[nH]c(O)c(N=Nc3ccc(S(N)(=O)=O)cc3)c12	3.89% (inactive)	–
Fc1ccc(-c2ncn(C3CCNCC3)c2-c2ccnc(Oc3cccc(C(F)(F)F)c3)n2)cc1	-0.174% (inactive)	–
CCn1c(-c2nonc2N)nc2c(C#CC(C)(C)O)nc(OCCNC)cc21	2.21% (inactive)	–
CN1CCC(n2cnc(-c3ccc(F)cc3)c2-c2ccnc(Nc3ccccc3)n2)CC1	3.59% (inactive)	–
CNC(=O)c1cncc(C=Cc2ccccc2C)c1	9.18% (inactive)	–
Oc1cccc(-c2nc(-c3ccccc3)[nH]c2-c2ccncc2)c1	-4.49% (inactive)	–
NS(=O)(=O)c1ccc(Nc2ncc(-c3ccccc3)o2)cc1	-5.78% (inactive)	–
CC1=C(C(=O)Nc2ccc3n[nH]c(C)c3c2)C(c2ccc(C(F)(F)F)cc2)CC(=O)N1 (stereo not given)	-0.842% (inactive)	–
Cc1ccc(NC(=O)c2ccnc(N3CCCC3)c2)cc1-c1ccc(C(=O)NCC2CC2)cc1	-8.62% (inactive)	–
COc1ccc2ncn(-c3cc(OC(C)c4ccccc4C(F)(F)F)c(C(N)=O)s3)c2c1 (stereo not given)	13.7% (inactive)	–
CNC(=O)c1cccc(C#Cc2cncnc2Nc2ccc(OCc3cccc(F)c3)c(Cl)c2)c1	-14.8% (inactive)	–
COc1ccc2cc(-c3c(-c4ccncc4)nc(-c4ccc(S(C)(=O)=O)cc4C)n3C)ccc2c1	-2.8% (inactive)	–
NS(=O)(=O)c1cccc(-c2cc3ccncc3cc2OCc2ccccc2)c1	-9.85% (inactive)	–
COc1ccc(-c2ccncc2)cc1C(N)=O	6.06% (inactive)	–
CC(Oc1cc(-n2cnc3ccc(OC4CCN(C)CC4)cc32)sc1C(N)=O)c1ccccc1Cl (stereo not given)	4.46% (inactive)	–
Fc1cccc(COc2ccc(Nc3ncnc4cc(-c5ccc[nH]5)sc34)cc2Cl)c1	-9.56% (inactive)	–
COc1cc2c(cc1Nc1nc(Nc3ccsc3C(N)=O)c3cc[nH]c3n1)N(C(=O)CN(C)C)CCC2	4.82% (inactive)	–
